Laboratory results reported in PubChem BioAssay (NCI).
This is part of a sample that, as a whole, favours compounds with a hit. Of some 83,000 tested, about 20% had one in any assay.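 Values shown are percent growth following 48 h exposure of cells in 96-well plates to a single concentration of compound; below 10 was considered active.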 A number with no mark means an inactive call. Calls of active or inactive are those of the source.

Tests used:
Assay in all cases: NCI-60 one-dose screen, 48 h (100 = growth as untreated, 0 = no growth, -100 = all killed)
Settings in all cases: 10 µM
BT-549 breast = tested on: BT-549 breast
MDA-MB-435 melanoma = tested on: MDA-MB-435 melanoma
SW-620 colon = tested on: SW-620 colon
MCF7 breast = tested on: MCF7 breast
HCT-116 colon = tested on: HCT-116 colon
HCC-2998 colon = tested on: HCC-2998 colon
KM12 colon = tested on: KM12 colon

SMILES	growth (BT-549 breast)	growth (MDA-MB-435 melanoma)	growth (SW-620 colon)	growth (MCF7 breast)	growth (HCT-116 colon)	growth (HCC-2998 colon)	growth (KM12 colon)
Cc1nc2c(c(=O)[nH]1)OCN(Cc1ccccc1)C2	102%	112%	102%	102%	100%	104%	104%
O=C(Nc1cccc(-n2cc(-c3ccncc3)c(-c3ccc(O)c(Cl)c3)n2)c1)c1ccc(N2CCOCC2)c(C(F)(F)F)c1	47.2%	53.9%	36.3%	24.6%	26.7%	23.6%	14.9%
Cc1cc(Cl)nc(N(CCCNc2ccnc3cc(Cl)ccc23)Cc2cccs2)n1	24.7%	3.55% (active)	11.8%	10.7%	3.08% (active)	0.165% (active)	12.8%
CCN(CC)CCSCCN(CC)CC	105%	101%	99.2%	99.1%	107%	119%	107%
O=c1[nH]c(-c2ccc(Cl)cc2)nc2sc3c(c12)CCCC3	92.3%	93.2%	58.8%	36%	60.9%	109%	97.6%
COc1ccc(-c2csc(NC(=O)CSc3nc(C)c(-c4ccccc4)n3Nc3ccccc3)n2)cc1	63.5%	56.1%	70.2%	41.7%	36.4%	78.7%	41.5%
COc1ccc2c(c1)O/C(=C\c1ccc([N+](=O)[O-])o1)C2=O	-50% (active)	-72.5% (active)	-53.8% (active)	2.06% (active)	-39% (active)	-26.8% (active)	-11.5% (active)
COc1ccc(OC)c(/C=C/c2nc(SCc3ccccc3)n(-c3ccc(Cl)cc3)n2)c1	61.8%	-24.9% (active)	28.2%	52.9%	20.2%	73.1%	31.1%
CC(C)(C)NC/C(=C\c1ccccc1)C(=O)c1ccccc1	15.8%	4.28% (active)	-30.6% (active)	7.56% (active)	-95.3% (active)	-78.6% (active)	14%
Nc1ncnc2[nH]c(=O)[nH]c12	122%	96.4%	110%	100%	91.3%	111%	99.8%
NC(=O)c1ccc(-c2cccc3c(=O)nc(N4CCOCC4)oc23)cc1	98.1%	107%	104%	90.3%	104%	101%	97.6%
COc1cc2nc(Nc3cccc(NC(C)=O)c3)nc(N)c2cc1OC	118%	123%	95.9%	99.5%	95.9%	113%	89.5%
Nc1ncn([C@@H]2O[C@H](CO)[C@@H](O)[C@H]2O)c(=O)n1	16.3%	16.6%	35.6%	23.5%	-31.5% (active)	11.7%	16.6%
COC(=O)C(C(C[N+](=O)[O-])c1ccccc1)=P(c1ccccc1)(c1ccccc1)c1ccccc1 (stereo not drawn)	93%	49.5%	69.8%	30.2%	4.02% (active)	101%	88.3%
ClC(Cl)(Cl)c1nc2nccnc2[nH]1	103%	102%	107%	94.1%	103%	122%	106%
CCCCN(CCCC)c1cc(C(=O)CCCCCN)c2ccccc2n1	68.2%	-52.1% (active)	39.8%	40%	-95.6% (active)	-31.4% (active)	-93.3% (active)
COc1ccc(/C=C/C(=O)Nc2ccc(-c3nc4ccc(F)cc4s3)cc2)cc1	86.7%	97%	106%	38.9%	88.5%	99.1%	101%
CN(C)c1ccc(/C=C/C=N/NC(=O)c2cc(O)c(O)c(O)c2)cc1	89.7%	96.7%	43.4%	87.8%	52.7%	109%	104%

SMILES	growth (BT-549 breast)	growth (MDA-MB-435 melanoma)	growth (SW-620 colon)	growth (MCF7 breast)	growth (HCT-116 colon)	growth (HCC-2998 colon)	growth (KM12 colon)
CC(C)(Cl)CCC1=C(Cl)C(=O)c2ccccc2C1=O	66.5%	66.4%	7.89% (active)	-0.254% (active)	17.2%	74.3%	35.7%
CSc1nc(=O)n(Cc2ccc(F)cc2)c(=O)n1Cc1ccc(C)cc1	103%	117%	115%	91.1%	97.5%	95.5%	96.4%
CCN(CC)CCC(=O)Nc1cccc2c1C(=O)c1c(c(O)c3ccccc3c1O)C2=O	68.8%	91.6%	43.8%	30.3%	44.9%	80.9%	56.9%
COc1cc(Nc2ccnc(NCCNc3ccnc4cc(Cl)ccc34)n2)cc(OC)c1	51.4%	-50.7% (active)	19.9%	8.25% (active)	-20.2% (active)	29.7%	55.3%
CCOC(=O)C1CCc2c(ccc3ccccc23)N1CCC#N (stereo not drawn)	96%	35.6%	91.9%	85.9%	96.4%	93.5%	94.9%
O=C(Nc1cccc(-n2cc(-c3ccncc3)c(-c3ccc(O)c(Cl)c3)n2)c1)c1cccc(C(F)(F)F)c1	43.9%	33.7%	26.1%	13.9%	21.7%	25.7%	20.2%
O=[P@@]1(c2ccccc2)O[C@H](COCc2ccccc2)[C@@H](OCc2ccccc2)[C@H](OCc2ccccc2)[C@H]1O	56.9%	95.6%	104%	51%	69.8%	103%	98.1%
CCOC(=O)N/N=C\C(C)=N\NC(=O)OCC	99.8%	88.8%	99%	99.5%	104%	111%	102%
O=S(=O)(NCCNc1nccc(-c2c(-c3ccc(F)cc3)nc3sccn23)n1)c1ccc2ccccc2c1	92.5%	56.4%	97.5%	38.2%	61.8%	82.6%	75.6%
COc1ccc2nc3cc(Cl)ccc3c(NCCNCC(C)O)c2c1 (stereo not drawn)	88%	37.9%	19.9%	10.5%	13.1%	40.8%	25.5%
c1ccc(C(NC2CC3CCC2C3)c2ccccc2)cc1 (stereo not drawn)	78.4%	91.6%	106%	98.4%	89.9%	102%	95%
Cc1cc(N(CCCNc2ccnc3cc(Cl)ccc23)Cc2cccs2)nc(Cl)n1	33.7%	48.9%	32.9%	40.8%	21.4%	36.8%	39.1%
COc1ccc2c(c1)N(CCO)C1=C(C(=O)OC1)C2c1cc(OC)c(OC)c(OC)c1 (stereo not drawn)	20.5%	-48.2% (active)	19.4%	19.3%	4.03% (active)	–	-43% (active)
COc1ccc(-c2nn(-c3cccc(NC(=O)Nc4cccc(C(F)(F)F)c4)c3)cc2-c2ccncc2)cc1Cl	8.32% (active)	-35.8% (active)	17.4%	5.79% (active)	9.6% (active)	30.5%	0.879% (active)
CCc1ccc2c(c1)N(CCO)C1=C(C(=O)OC1)C2c1cc(OC)c(OC)c(OC)c1 (stereo not drawn)	19.8%	-69.9% (active)	23%	19.4%	7.59% (active)	–	-29.6% (active)
CCCC#CCN(CC)CC	120%	95%	107%	102%	109%	120%	111%
COc1cc(C(=O)/C=C/c2cc(-c3cc(OC)c(OC)c(OC)c3)n[nH]2)cc(OC)c1OC	-79% (active)	-51.8% (active)	-71.8% (active)	3.65% (active)	-93.6% (active)	–	-77.7% (active)
O=C(CC(NC(=O)OCc1ccccc1)C(=O)OCc1ccccc1)OCc1ccccc1 (stereo not drawn)	112%	102%	91.6%	102%	97.4%	–	108%
